Results filed as inconclusive are left out. Where a call stands in place of a potency, no number is given. Calls of active or inactive are those of the source. Calls follow the shape of the dose curve; as a rule, active = well fitted cell-killing curve with a large enough effect in the repeat runs; inconclusive = weak or mixed curves; inactive = flat fitted curve, though single readings scatter.
Potency is read from the fitted curve at half-maximal effect.

A short description of this assay: qHTS RealTime-Glo MT Cell Viability Assay in HepG2 cells - 8 hour (AID 1224873). Also: nearly all actives have a fitted effect of over 55% in size. The note with it: RealTime-Glo luminescence; series mostly up to 76.8 µM. The text has this:
National Center for Advancing Translational Sciences [NCATS]
NIH Chemical Genomics Center [NCGC]
U.S. Environmental Protection Agency [EPA]
National Institutes of Environmental Health Sciences [NIEHS]
National Toxicology Program [NTP]
U.S. Food and Drug Administration [FDA]
Measure of cell viability is critical in the cell-base assay. Analysis of cell viability is necessary for the characterization of cell responses to cytotoxic drugs and environmental stress. A RealTime-Glo MT Cell Viability Assay to monitor cell viability in real time of continues cell culture during 40 hours of compound treatment was used to screen Tox21 10K library compounds in HepG2 cells. The RealTime-Glo MT Cell Viability Assay is a nonlytic, homogeneous, bioluminescent method to measure cell viability in real time using a simple, plate-based method. The assay involves adding NanoLuc luciferase and a cell-permeant prosubstrate to cells in culture. Viable cells reduce the proprietary prosubstrate to generate a substrate for NanoLuc luciferase. This substrate diffuses from cells into the surrounding culture medium, where it is rapidly used by the NanoLuc Enzyme to produce a luminescent signal. The signal correlates with the number of viable cells, making the assay well suited for cytotoxicity studies.
Tox21 Assay Protocol Summary:
The mixture of HepG2 cell suspension and reagents were dispensed at 600cells/6 ul/well in 1536-well tissue culture treated black solid bottom plates using a Multidrop dispenser. After the assay plates were incubated at a 37 C/5% CO2 incubator for 5 hours, 23 nL of compounds dissolved in DMSO, positive and negative controls was transferred to the assay plate by a pintool work station. The plates were incubated at 37 C for 40 hours. The luminescence intensity were measured at 0h, 8h, 16h, 24h, 32h and 40h time points using ViewLux plate reader during compound treatment.
(In general: Quantitative high-throughput screening tests each substance at several concentrations.)
With `Oc1ccc2cc(SSc3ccc4cc(O)ccc4c3)ccc2c1`, the Potency entry was “inactive”. The result for `CCc1cc(Cc2cc(CC)c(N)c(CC)c2)cc(CC)c1N` reads “inactive”; that for `CC1=NC(C)OC1C` (stereo not given), “inactive”. The entry for `CN(C/C=C/C#CC(C)(C)C)Cc1cccc2ccccc12` is “inactive”; for `[Cl][Bi]([Cl])([c]1ccccc1)([c]1ccccc1)[c]1ccccc1` it is 10.9 µM (active); for `CCCCCCCC[N+](CCCCCCCC)(CCCCCCCC)CCCCCCCC` it is 24.5 µM (active).

For `NC(=O)N1C(=O)C(C(=O)c2cc(Cl)cs2)c2cc(F)c(Cl)cc21` (stereo not given), the Potency entry was “inactive”. The entry for `Nc1c(Cl)cc(Cl)cc1Cl` is “inactive”; for `CCCCN1C(=O)[C@@H]([C@H](O)C2CCCCC2)NC(=O)C12CCN(Cc1ccc(Oc3ccc(C(=O)O)cc3)cc1)CC2` it is “inactive”.

For the compound `CCCCCCCCCCCCCCCC[N+](C)(C)CCN(Cc1ccc(OC)cc1)c1ncccn1`, the Potency is 10.7 µM (active). The entry for `CC(C)(C)C(=O)OCOC(=O)C1N2C(=O)CC2S(=O)(=O)C1(C)C` (stereo not given) is “inactive”. As for `C=C(C)C(=O)OCC(O)COc1ccc(C(C)(C)c2ccc(OCC(O)COC(=O)C(=C)C)cc2)cc1` (stereo not given), the Potency is 19.5 µM (active). The entry for `CCCCC(CC)COP(=O)(O)OCC(CC)CCCC` (stereo not given) is “inactive”; for `N#CSc1ccc(N)c([N+](=O)[O-])c1` it is “inactive”; for `CCc1cc(SCc2sc(-c3ccc(C(F)(F)F)cc3)nc2CN2CCN(c3ccc(OC)cc3)CC2)ccc1OCC(=O)O` it is “inactive”. The result for `OC1(c2ccc(Cl)c(C(F)(F)F)c2)CCN(CCCC(c2ccc(F)cc2)c2ccc(F)cc2)CC1` reads 21.3 µM (active). As for `c1ccc(CSCc2ccccc2)cc1`, the Potency result was “inactive”. The result for `CCCN(CCC)c1c([N+](=O)[O-])cc(C(F)(F)F)c(N)c1[N+](=O)[O-]` reads 48.9 µM (active). The figure for `CCN(Cc1cccnc1)C(=O)c1cccc(Cl)c1[C@]1(C)C(=O)N(Cc2ccc(OC)cc2OC)c2ccc(Cl)cc21` is 20.4 µM (active). The entry for `Cc1cc(N)c(S(=O)(=O)O)cc1Cl` is “inactive”. For `C[C@H]1[C@H]2CC[C@H]3[C@@H]4CC=C5C[C@@H](N(C)C)CC[C@]5(C)[C@H]4CC[C@]23CN1C`, the Potency result is “inactive”.

`C[C@]12CCC(=O)C=C1CC[C@@H]1[C@@H]2[C@@H](O)C[C@@]2(C)[C@H]1CC[C@]2(O)C(=O)COC(=O)CCC(=O)O`: the Potency entry is “inactive”. The result for `O=C(N/N=C/c1ccccc1O)c1ccncc1` reads “inactive”; that for `CCCCN(CCCC)C(=O)N(CCCC)CCCC`, “inactive”; that for `O=c1cccccc1O`, “inactive”. The result for `CSc1cnc(C)cn1` reads “inactive”. The result for `Cc1c(C)c2c(c(C)c1OC(=O)CCC(=O)O)CC[C@@](C)(CCC[C@H](C)CCC[C@H](C)CCCC(C)C)O2` reads “inactive”; that for `Cc1nc(-c2ccc3c(c2)CCN(CCC2CCC(NC(=O)/C=C/c4ccc(F)cc4)CC2)CC3)no1` (stereo not given), “inactive”; that for `[Cl][Au]([Cl])[Cl]`, 49 µM (active). Regarding `Cc1onc(-c2ccccc2Cl)c1C(=O)N[C@@H]1C(=O)N2[C@@H]1SC(C)(C)[C@@H]2C(=O)O`, the Potency result was “inactive”. The result for `O=C(Nc1cccc(C(F)(F)F)c1)c1cc(Br)cc(Br)c1O` reads “inactive”; that for `CC(C)(C)C1CCC(CC2=C(O)c3ccccc3C(=O)C2=O)CC1` (stereo not given), “inactive”; that for `Oc1cccc2cc3cccc(O)c3c(O)c12`, “inactive”. The entry for `O=C(Oc1cccc2cccnc12)c1ccccc1` is “inactive”. The result for `Nc1ccccc1O` reads “inactive”. On to `CCOc1ccc2nc3cc(N)ccc3c(N)c2c1`, for which the Potency result is “inactive”.

As to `Nc1cc(C(F)(F)F)ccc1S`, the Potency entry was “inactive”.

In the case of `CCOC(=O)O[C@H](C)OC(=O)c1ccc2c(c1)cc(C(=O)NC1CCN(C(C)C)CC1)n2Cc1cc(-c2ccc(Cl)s2)on1`, the Potency was 16.2 µM (active). In the case of `CC(=O)SC[C@@H](Cc1ccccc1)C(=O)NCC(=O)OCc1ccccc1`, the Potency result was “inactive”. In the case of `O=C(NOCC1CC1)c1ccc(F)c(F)c1Nc1ccc(I)cc1Cl`, the Potency result was “inactive”.

Source of the values: PubChem BioAssay (Tox21).
